Test results from PubChem BioAssay AID1159580 (chemical genetic matrix, 2015).
In all, about 5,500 compounds went through this assay and about 2,000 (36%) were called active. Another 18% or so got no clear call; they are omitted. Cut-off read from the data, not from the text of the source: active = normalized growth mostly below about 0.91 (no sharp cut-off); inconclusive = no clear call, values can overlap the other calls; inactive = mostly above about 0.92. This is one part of the list.

Experiment: chemical genetic growth profiling, strain panel (AID 1159580);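 note: tested at 20 µM; growth read once vehicle control cultures reached saturation at 30 °C; 1 = growth at the plate median or of vehicle wells; lower values mean less growth of the strain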
Settings: growth OD

Measured: normalized growth

NCC(N)C(=O)c1ccccc1 (stereo not drawn)
inactive: S. cerevisiae deletion strains, locus YJR043C, strain POL32, hits give low values 1.01 | S. cerevisiae deletion strains, locus YJR066W, strain TOR1, hits give low values 0.969 | S. cerevisiae deletion strains, locus YKL009W, strain mrt4, hits give low values 1.1 | S. cerevisiae deletion strains, locus YKL068W, hits give low values 1.03 | S. cerevisiae deletion strains, locus YKL085W, strain MDH1 (second series), hits give low values 1.02 | S. cerevisiae deletion strains, locus YKL085W, strain MDH1, hits give low values 1.02 | S. cerevisiae deletion strains, locus YKL160W, strain elf1, hits give low values 1.02 | S. cerevisiae deletion strains, locus YKL190W, strain CNB1, hits give low values 1.01 | S. cerevisiae deletion strains, locus YKR001C, strain vps1, hits give low values 0.979 | S. cerevisiae deletion strains, locus YKR026C, strain gcn3, hits give low values 1.02 | S. cerevisiae deletion strains, locus YKR091W, strain srl3, hits give low values 1.02 | S. cerevisiae deletion strains, locus YLL001W, strain dnm1, hits give low values 1.02 | S. cerevisiae deletion strains, locus YLL026W, hits give low values 1.03 | S. cerevisiae deletion strains, locus YLL041C, strain sdh2, hits give low values 1.02 | S. cerevisiae deletion strains, locus YLR027C, strain aat2, hits give low values 1.03 | S. cerevisiae deletion strains, locus YLR039C, strain RIC1, hits give low values 1.04 | S. cerevisiae deletion strains, locus YLR058C, strain SHM2, hits give low values 1.01 | S. cerevisiae deletion strains, locus YLR102C, strain apc9, hits give low values 0.992 | S. cerevisiae deletion strains, locus YLR113W, strain HOG1, hits give low values 0.949 | S. cerevisiae deletion strains, locus YLR221C, strain rsa3, hits give low values 1.04 | S. cerevisiae deletion strains, locus YLR258W, strain gsy2, hits give low values 1 | S. cerevisiae deletion strains, locus YLR262C, strain YPT6 (second series), hits give low values 1.03 | S. cerevisiae deletion strains, locus YLR262C, strain YPT6, hits give low values 1.06 | S. cerevisiae deletion strains, locus YLR268W, strain sec22, hits give low values 0.991 | S. cerevisiae deletion strains, locus YLR320W, strain mms22, hits give low values 1.04 | S. cerevisiae deletion strains, locus YLR330W, strain CHS5, hits give low values 1.04 | S. cerevisiae deletion strains, locus YLR342W, strain FKS1 (second series), hits give low values 0.985 | S. cerevisiae deletion strains, locus YLR342W, strain FKS1, hits give low values 1.01 | S. cerevisiae deletion strains, locus YLR357W, strain rsc2, hits give low values 1.03 | S. cerevisiae deletion strains, locus YLR370C, strain arc18, hits give low values 1.05 | S. cerevisiae deletion strains, locus YLR371W, strain rom2, hits give low values 1 | S. cerevisiae deletion strains, locus YLR384C, strain iki3, hits give low values 1.03 | S. cerevisiae deletion strains, locus YLR418C, strain cdc73, hits give low values 0.987 | S. cerevisiae deletion strains, locus YML016C, strain PPZ1, hits give low values 1 | S. cerevisiae deletion strains, locus YML032C, strain rad52, hits give low values 1.01 | S. cerevisiae deletion strains, locus YML120C, strain ndi1, hits give low values 1 | S. cerevisiae deletion strains, locus YML124C, strain tub3, hits give low values 1.01 | S. cerevisiae deletion strains, locus YMR058W, strain fet3, hits give low values 1.05 | S. cerevisiae deletion strains, locus YMR078C, strain ctf18, hits give low values 1.01 | S. cerevisiae deletion strains, locus YMR125W, strain sto1, hits give low values 1.01 | S. cerevisiae deletion strains, locus YMR129W, hits give low values 1.04 | S. cerevisiae deletion strains, locus YMR205C, strain PFK2, hits give low values 1.06 | S. cerevisiae deletion strains, locus YMR223W, strain ubp8, hits give low values 1.04 | S. cerevisiae deletion strains, locus YMR231W, strain pep5, hits give low values 1.03 | S. cerevisiae deletion strains, locus YMR307W, strain GAS1, hits give low values 0.964 | S. cerevisiae deletion strains, locus YNL067W, strain RPL9B, hits give low values 1 | S. cerevisiae deletion strains, locus YNL071W, strain lat1, hits give low values 1.02 | S. cerevisiae deletion strains, locus YNL153C, strain GIM3, hits give low values 1.01 | S. cerevisiae deletion strains, locus YNL183C, strain NPR1, hits give low values 0.901 | S. cerevisiae deletion strains, locus YNL209W, strain ssb2, hits give low values 1.03 | S. cerevisiae deletion strains, locus YNL233W, strain BNI4, hits give low values 1.02 | S. cerevisiae deletion strains, locus YNL248C, strain rpa49, hits give low values 1.03 | S. cerevisiae deletion strains, locus YNL250W, strain rad50, hits give low values 1.02 | S. cerevisiae deletion strains, locus YNL271C, strain bni1, hits give low values 1.01 | S. cerevisiae deletion strains, locus YNL298W, strain CLA4, hits give low values 1.01 | S. cerevisiae deletion strains, locus YNL307C, strain MCK1, hits give low values 0.996 | S. cerevisiae deletion strains, locus YNL322C, strain KRE1 (second series), hits give low values 1.01 | S. cerevisiae deletion strains, locus YNL322C, strain KRE1, hits give low values 1.01 | S. cerevisiae deletion strains, locus YNR049C, strain mso1, hits give low values 1.03 | S. cerevisiae deletion strains, locus YNR052C, strain pop2, hits give low values 0.994 | S. cerevisiae deletion strains, locus YOL012C, strain htz1 1.74 | S. cerevisiae deletion strains, locus YOL147C, strain pex11, hits give low values 0.993 | S. cerevisiae deletion strains, locus YOR001W, strain rrp6, hits give low values 1.04 | S. cerevisiae deletion strains, locus YOR061W, strain CKA2, hits give low values 1.01 | S. cerevisiae deletion strains, locus YOR069W, strain VPS5, hits give low values 1.01 | S. cerevisiae deletion strains, locus YOR070C, strain gyp1, hits give low values 1.04 | S. cerevisiae deletion strains, locus YOR080W, strain dia2, hits give low values 1.05 | S. cerevisiae deletion strains, locus YOR083W, strain WHI5, hits give low values 1.02 | S. cerevisiae deletion strains, locus YOR106W, strain vam3, hits give low values 1.02 | S. cerevisiae deletion strains, locus YOR136W, strain idh2, hits give low values 1.01 | S. cerevisiae deletion strains, locus YOR144C, strain elg1, hits give low values 0.996 | S. cerevisiae deletion strains, locus YOR184W, strain ser1, hits give low values 0.994 | S. cerevisiae deletion strains, locus YOR231W, strain MKK1, hits give low values 0.962 | S. cerevisiae deletion strains, locus YOR265W, strain rbl2, hits give low values 1.05 | S. cerevisiae deletion strains, locus YOR270C, strain vph1, hits give low values 1.11 | S. cerevisiae deletion strains, locus YOR290C, strain snf2, hits give low values 1 | S. cerevisiae deletion strains, locus YOR316C, strain cot1, hits give low values 0.993 | S. cerevisiae deletion strains, locus YPL051W, strain arl3, hits give low values 1.04 | S. cerevisiae deletion strains, locus YPL078C, strain atp4, hits give low values 1.02 | S. cerevisiae deletion strains, locus YPL106C, strain sse1, hits give low values 1.01 | S. cerevisiae deletion strains, locus YPL240C, strain hsp82, hits give low values 1.02 | S. cerevisiae deletion strains, locus YPL256C, strain CLN2, hits give low values 0.96 | S. cerevisiae deletion strains, locus YPR119W, strain clb2, hits give low values 0.999 | S. cerevisiae deletion strains, locus YPR141C, strain kar3, hits give low values 1.01 | S. cerevisiae deletion strains, locus YPR163C, strain tif3, hits give low values 0.995 | S. cerevisiae deletion strains, locus YPR167C, strain met16, hits give low values 1.01 | S. cerevisiae deletion strains, strain wtn01, hits give low values 0.999 | S. cerevisiae strains, strain wild type, hits give low values 1.02
